Our source for the Potency values is PubChem BioAssay (Tox21).

Inconclusive results are not listed. Entries that show only a call come without a potency. Active and inactive are the calls of the source. Calls follow the shape of the dose curve; as a rule, active = well fitted cell-killing curve with a large enough effect in the repeat runs; inconclusive = weak or mixed curves, or effect the other way; inactive = flat fitted curve, though single readings scatter.

Test [1] in a line: cAMP Responsive Elements (CRE) small molecule antagonists, cell-based qHTS assay: qHTS cell viability counter screen (AID 2060913). Also: nearly all actives have a fitted effect of over 40% in size. The settings on record: CRE-bla HEK293T viability, CellTiter-Glo luminescence, 5 h; series mostly up to 92.4 µM. An outline of the steps: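 Steps: cells plated and held 18 hrs at 37 C/5% CO2; compounds and NKH477 (0.25 uM final) added; 3 hrs incubation; reporter substrate read; CellTiter-Glo added to measure cytotoxicity by luminescence.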

The nature of test [2]: cAMP Responsive Elements (CRE) small molecule agonists, cell-based qHTS assay: qHTS cell viability counter screen (AID 2060914). Also: nearly all actives have a fitted effect of over 50% in size. The settings on record: CRE-bla HEK293T viability, CellTiter-Glo luminescence, 5 h; series mostly up to 92.4 µM. An outline of the steps: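 Cytotoxicity counter screen multiplexed with the CRE-bla reporter assay in HEK 293T cells: 3 h compound exposure at 37 °C, followed by CellTiter-Glo luminescence measured in the same wells.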

Regarding `C=C(C)C(=O)OCCC[Si](OC)(OC)OC`, the Potency result in test [1] and in test [2] was “inactive” throughout.

In the case of `c1ccc(-c2ccccc2-c2ccccc2)cc1`, the Potency entry in test [1] and in test [2] was “inactive” each time.

`C=Cc1ccccc1`: the Potency result in test [1] and in test [2] was “inactive” throughout.
